Source: PubChem BioAssay (NCATS)
Inconclusive results are not listed. Active and inactive are the calls of the source. Calls follow the shape of the dose curve; as a rule, active = well fitted cell-killing curve with a large enough effect; inconclusive = small, poorly fitted or top-dose-only effect, or effect the other way; inactive = flat fitted curve, though single readings scatter.

Key:
Assay in all cases: Primary qHTS to identify gynecologic anti-cancer compounds using libraries of approved drugs and bioactive compounds (AID 1345084); also: nearly all actives have a fitted effect of over 55% in size
[1] = system: CASKI; conditions: Gynecologic cancer cell panel viability, ATPlite luminescence, 48 h; series mostly up to 57.5 µM
Summary of the method: (§1)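 Measured: luminescence after ATPlite addition (15 min, RT). Exposure: 48 h, 37 C, 5% CO2.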

[2] = system: Es-2; conditions: Gynecologic cancer cell panel viability, ATPlite luminescence, 48 h; series mostly up to 57.5 µM
Summary of the method: as §1

[3] = system: HeLa; conditions: Gynecologic cancer cell panel viability, ATPlite luminescence, 48 h; series mostly up to 57.5 µM
Summary of the method: as §1

[4] = system: Hek293T; conditions: Gynecologic cancer cell panel viability, ATPlite luminescence, 48 h, control line for the selectivity index; series mostly up to 57.5 µM
Summary of the method: as §1

[5] = system: JEG-3; conditions: Gynecologic cancer cell panel viability, ATPlite luminescence, 48 h; series mostly up to 57.5 µM
Summary of the method: as §1

[6] = system: OV90; conditions: Gynecologic cancer cell panel viability, ATPlite luminescence, 48 h; series mostly up to 57.5 µM
Summary of the method: as §1

[7] = system: PA-1; conditions: Gynecologic cancer cell panel viability, ATPlite luminescence, 48 h; series mostly up to 57.5 µM
Summary of the method: as §1

[8] = system: SKOV3; conditions: Gynecologic cancer cell panel viability, ATPlite luminescence, 48 h; series mostly up to 57.5 µM
Summary of the method: as §1

[9] = system: Tov-21-G; conditions: Gynecologic cancer cell panel viability, ATPlite luminescence, 48 h; series mostly up to 57.5 µM
Summary of the method: as §1

[10] = system: Tov112D; conditions: Gynecologic cancer cell panel viability, ATPlite luminescence, 48 h; series mostly up to 57.5 µM
Summary of the method: as §1

Measured: Potency

CC(C)(C)c1cc(C=O)cc(C(C)(C)C)c1O
inactive: all assays above

Cc1c(F)cc2c(=O)c(C(=O)O)cn3c2c1CCC3C (stereo not given)
inactive: all assays above

CCOCCn1c(C2CCN(CCc3ccc(C(C)(C)C(=O)O)cc3)CC2)nc2ccccc21
inactive: all assays above

Oc1ccccc1
inactive: all assays above

O=C(O)/C=C(\CC(=O)O)C(=O)O
inactive: all assays above

O=C(CCOCCOCCOCCOCCC(=O)Nc1c(I)cc(I)c(C(=O)O)c1I)Nc1c(I)cc(I)c(C(=O)O)c1I
inactive: all assays above

CC1(C)O[C@@H]2C[C@H]3[C@@H]4C[C@H](F)C5=CC(=O)C=C[C@]5(C)[C@@]4(F)[C@@H](O)C[C@]3(C)[C@]2(C(=O)CO)O1
inactive: all assays above

Nc1c[n+](N2CCOCC2)no1
inactive: all assays above

CSc1ccc(/C=C2/C(C)=C(CC(=O)O)c3cc(F)ccc32)cc1
inactive: all assays above

C[C@@]12CCC[C@H]1[C@@H]1CC[C@H]3C[C@@H](O)CC[C@]3(C)[C@H]1CC2
inactive: all assays above

CN(C(=O)C(Cl)Cl)c1ccc(OC(=O)c2ccco2)cc1
inactive: all assays above

COc1ccccc1N1CCN(CC(O)COc2cc(OC)c(OC)c(OC)c2)CC1 (stereo not given)
inactive: all assays above

C[C@@H]1CCC[C@H](C)N1CCCC(O)(c1ccccc1)c1ccccn1 (stereo not given in full)
inactive: all assays above

Cc1ccc2c(Cl)cc(Cl)c(O)c2n1
inactive: all assays above

CO[C@@]1(NC(=O)CSC[C@@H](N)C(=O)O)C(=O)N2C(C(=O)O)=C(CSc3nnnn3C)CS[C@@H]21
inactive: all assays above

CN(C)[C@@H]1C(=O)C(C(N)=O)=C(O)[C@@]2(O)C(=O)C3=C(O)c4c(O)cccc4C[C@H]3C[C@@H]12
inactive: all assays above
